Pf growth 48h – Primary qHTS for delayed death inhibitors of the malarial parasite plastid, 48 hour incubation | P. falciparum luciferase growth in erythrocytes, 48 h | Potency, µM (series often up to 28.7 µM), hits mostly inhibitors | 310,000 tested, 5.9% active | AID 504832, 2011
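Erythrocytes infected with P. falciparum carrying an integrated firefly luciferase reporter (2% hematocrit, 0.1% parasitemia final) were exposed to compounds in RPMI 1640 with 0.5% Albumax at 37 C, 5% CO2. Growth inhibition was scored as reduced luminescence.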
Pf growth 96h – Primary qHTS for delayed death inhibitors of the malarial parasite plastid, 96 hour incubation; 320,000 tested, 6.9% active; P. falciparum luciferase reporter growth, 96 h; Potency, µM (doses to about 28.7 µM), actives largely listed as inhibitors
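Readout is luminescence from an integrated firefly luciferase in P. falciparum. Red cells, 2% hematocrit and 0.05% parasitemia final, were cultured with compound through two parasite generations (96 hours) at 37 C, 5% CO2.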
LmPK inhibitor – qHTS Assay for Inhibitors of Leishmania Mexicana Pyruvate Kinase (LmPK). purified LmPK, Kinase-Glo ATP luminescence, 1 h. Potency, µM (highest dose often 57.5 µM), hits mostly inhibitors. 290,000 tested, 0.37% active. AID 1721, 2009
Target sequence (Q27686 whole entry, looked up): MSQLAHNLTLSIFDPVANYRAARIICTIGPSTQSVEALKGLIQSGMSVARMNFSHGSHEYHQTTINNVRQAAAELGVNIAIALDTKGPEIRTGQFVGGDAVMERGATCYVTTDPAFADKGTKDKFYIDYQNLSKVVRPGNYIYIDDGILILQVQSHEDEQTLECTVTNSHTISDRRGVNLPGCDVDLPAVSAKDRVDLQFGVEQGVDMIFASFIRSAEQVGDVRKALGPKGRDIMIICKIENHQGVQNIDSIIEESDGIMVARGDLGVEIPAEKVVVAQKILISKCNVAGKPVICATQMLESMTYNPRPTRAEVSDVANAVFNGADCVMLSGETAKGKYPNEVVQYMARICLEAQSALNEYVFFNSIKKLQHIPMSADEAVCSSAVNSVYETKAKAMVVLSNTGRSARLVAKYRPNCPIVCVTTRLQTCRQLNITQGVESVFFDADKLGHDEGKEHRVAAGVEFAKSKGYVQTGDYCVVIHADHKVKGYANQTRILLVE
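Screened at intermediate enzyme activity to detect both inhibitors and activators: LmPK at 0.1 nM, with a 0.5 nM enzyme column as activation reference. PEP 0.5 mM, ADP 0.1 mM; ATP detected by luminescence after 1 h.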
CHX counter – Cycloheximide Counterscreen for Small Molecule Inhibitors of Shiga Toxin. cell reporter, cycloheximide protein synthesis inhibition counterscreen. max response, %. 300,000 tested, 12% active. AID 2314, 2010; in the data active means max response mostly above about 13%, no sharp cut-off; inactive means mostly below about 14%; further: read at 38.3 µM for the half of the compounds with a filed dose
Shiga inhibitor – A qHTS for Small Molecule Inhibitors of Shiga Toxin. Vero cells, Shiga toxin protein synthesis inhibition reporter. inhibition, % at 38.7 µM. 290,000 tested, 9.2% active. AID 2315, 2010; in the data active means inhibition mostly above about 28%, no sharp cut-off; inactive means mostly below about 43%
Hits are given with their value; - = inactive; ? = inconclusive; . = no result shown; [ ] = dose if it differs, or a comment. Most compounds without a hit are left out; they make up all but 22% or so of the library. Unless noted, the call rests on the fitted dose curve; in most records, active means well fitted inhibition curve with a large enough effect; inconclusive means small, poorly fitted or top-dose-only effect, or another doubt; inactive means no such curve, though single readings can be large or run the other way.

SMILES	Pf growth 48h	Pf growth 96h	LmPK inhibitor	CHX counter	Shiga inhibitor
CCN(c1ccc(NS(=O)(=O)c2cc(Cl)ccc2Cl)cc1)C(C)C	-	-	-	-	-
O=C(Nc1cccc(C(F)(F)F)c1)OC1CN2CCC1CC2 (stereo not drawn)	-	-	-	-	-
Cc1ccc(-n2sc3ccccc3c2=O)cc1	4.1µM	-	20µM	18	-
O=P(O)(O)CCP(=O)(c1ccccc1)c1ccccc1	-	1.7µM	-	-	-
Cc1cccc(NC(=S)NCc2cccs2)c1	-	-	-	-	-
CCOC(=O)c1nn(-c2ccc(C)cc2)c(=O)cc1OCC(=O)N1CCN(c2ccccc2)CC1	-	-	.	.	.
Cc1ccc(OCCN2C(=O)c3ccccc3C2=O)cc1	.	-	-	31.1	108.2
Cc1ccc(S(=O)(=O)c2ccc(Cl)cc2)cc1S(=O)(=O)N(C)CC(=O)O	-	-	-	-	-
CC(=O)Nc1cccc(C(=O)OC(C(=O)c2ccc(C)c(C)c2)c2ccccc2)c1 (stereo not drawn)	?	10.4µM	-	-	-
CN(c1cccc(Cl)c1)S(=O)(=O)c1cccc(C(=O)NCc2ccncc2)c1	-	?	.	.	.
CCN(CC)C(=O)COc1ccc2c3c(c(=O)oc2c1C)CCCC3	?	?	-	-	-
[O-]/[N+](=C\C=C\c1ccccc1)c1ccccc1	-	-	?	50.5	133.3
O=C(NC1=NCCS1)c1cccc2ccccc12	-	-	-	25.9	-
CCOC(=O)c1sc(NC(=O)c2ccc(CC)s2)nc1C	-	.	-	40.0	105.4
Cc1ccc2c(c1)C1CN(C)CCC1N2C(=O)c1cccc(S(=O)(=O)N2CC(C)CC(C)C2)c1 (stereo not drawn)	?	13µM	-	-	-
Nc1cc(F)ccc1N1CCCCCC1	1.04µM	-	-	-	-
COC(=O)c1ccc(COc2cc(C)cc3oc(=O)c4c(c23)CCCC4)o1	?	-	-	-	-
CC[N+](C)(C)CC/C=C1/c2ccccc2Sc2ccc(Cl)cc21	3.7µM	1.65µM	-	-	-
Cc1c(Cc2ccccc2)c(=O)oc2c(C)c(OCC(=O)N[C@@H](Cc3ccccc3)C(=O)O)ccc12	-	?	-	-	-
NC(=O)NC(=O)C[n+]1cccc(/C=N/O)c1	-	10.4µM	-	-	-
CCOC(=O)c1sc2nc(C)cc(C)c2c1NC(=O)c1ccco1	-	-	-	-	-
Cc1cc(C)n(C(=O)/C(C#N)=N/Nc2cc(Cl)cc(Cl)c2)n1	11.7µM	?	-	-	-
CCC(C)N1C(=O)CCC1C(=O)O (stereo not drawn)	-	.	-	-	-
COc1cc(OC)c(C(=O)OCC(=O)N2CCOCC2)cc1OC	-	-	-	-	-
COCc1ccc(C(=O)NC2CCCc3c2cnn3-c2cc(C)cc(C)c2)s1 (stereo not drawn)	?	7.4µM	-	-	27
SMILES	Pf growth 48h	Pf growth 96h	LmPK inhibitor	CHX counter	Shiga inhibitor
COCCN(C(=O)c1ccc(N2C(=O)c3ccccc3C2=O)cc1)c1c(N)n(CC(C)C)c(=O)[nH]c1=O	-	-	.	.	.
O=C(c1cc2ccccn2n1)N1CCN(Cc2ccccc2)CC1	.	-	-	58.5	-
CCOC(=O)c1sc(NC(=O)c2cc3ccccc3o2)nc1C	-	?	-	39.7	60.6
Cn1cc(Br)c(C(=O)NNC(=O)c2ccccc2)n1	-	?	-	-	-
CC(NC(=O)CNC(=O)c1ccccc1Br)c1cccs1 (stereo not drawn)	-	-	.	.	.
O=C(NC12CC3CC(CC(C3)C1)C2)c1cccnc1Cl	-	12µM	-	-	-
Cc1ccc(NC(=O)C(OC(=O)c2ccc(F)cc2)c2ccccc2)cc1Cl (stereo not drawn)	?	-	-	-	-
Nc1cc(Cl)ccc1N1CCOCC1	-	.	-	-	-
O=C(Nc1cccn2ncnc12)c1ccc(Cl)cc1	-	-	-	-	-
COc1cc(/C=C/C(=O)N(C)CC(=O)Nc2ccccc2Br)cc2c1OCCO2	8.28µM	?	.	.	.
COc1ccc(N(CN2C(=O)c3ccccc3C2=O)C(=O)C(C)C)cc1	-	?	-	21.5	-
O=C(O)c1nn(CCOc2cccc(Br)c2)c(=O)c2ccccc12	-	-	-	-	-
COc1ccc(C2(c3ccc(OC)cc3)NC(=O)N(CC(=O)N3CCOCC3)C2=O)cc1	-	-	.	.	.
CCCc1ccc2oc(C(=O)N3CCN(C4CCS(=O)(=O)C4)CC3)c(C)c2c1 (stereo not drawn)	-	?	-	22.9	-
O=C(Oc1ccc(Cl)cc1)N1CCOCC1	-	?	-	16	27
O=C(Nc1ccc(F)cc1)Nc1ccc([N+](=O)[O-])cn1	-	?	-	-	-
COc1ccccc1N1C(=O)CC(Sc2ccccc2N)C1=O (stereo not drawn)	-	-	-	-	-
COC(=O)C1=C(N)N(c2ccccc2C(F)(F)F)C2=C(C(=O)CCC2)C1c1ccc2c(c1)OCO2 (stereo not drawn)	3.7µM	7.4µM	-	-	-
CS(=O)(=O)c1ccc2nc(NC(=O)c3cc4ccccc4o3)sc2c1	.	-	-	-	-
CCCCCCCCCC[N+](C)(C)CC/C=C1/c2ccccc2Sc2ccc(Cl)cc21	.	3.7µM	-	-	-
O=C(Cn1c(=O)oc2cc(S(=O)(=O)N3CCCC3)ccc21)N1CCN(c2ccccn2)CC1	-	12µM	-	-	-
O=C(Oc1cccc(Oc2ccccc2)c1)N1CCOCC1	-	.	-	-	-
COc1ccnc(Oc2ccc(C)cc2)c1C#N	-	-	-	36.9	121.0
Cc1cc(C(=O)NC2CCCc3c2cnn3-c2cc(F)cc(F)c2)nn1C (stereo not drawn)	-	?	-	-	25
Cc1ccc(S(=O)(=O)N2CCOCC2)cc1NC(=O)COC(=O)c1cnc(Cl)c(Cl)c1	-	-	.	.	.
SMILES	Pf growth 48h	Pf growth 96h	LmPK inhibitor	CHX counter	Shiga inhibitor
Cc1csc(NC(=O)c2cn3ccccc3n2)n1	-	-	14.1µM	-	-
COC(=O)c1onc(-c2c(Cl)cccc2Cl)c1C(=O)OC	?	-	-	-	-
COc1ccccc1CC(=O)O/N=C(\N)Cc1cccc2ccccc12	5.9µM	?	-	-	-
Cc1ccc(OCC(=O)Nc2ccc([N+](=O)[O-])cc2)cc1	-	-	-	-	-
COc1ccc(CCNC(=O)C(C)OC(=O)c2nsc(Cl)c2Cl)cc1OC (stereo not drawn)	-	-	-	-	-
COCCCNC(=O)Cn1c(=O)oc2cc(S(=O)(=O)N3CC(C)CC(C)C3)ccc21 (stereo not drawn)	?	-	-	-	-
COCCN(C(=S)Nc1cccc(OC)c1)C(C)c1cccs1 (stereo not drawn)	-	-	-	15.3	-
CC(=O)Nc1cccc(C(=O)OC(C(=O)c2ccc(C)cc2)c2ccccc2)c1 (stereo not drawn)	1.47µM	-	-	-	-
O=C(Cn1cc(C(=O)C(F)(F)F)c2ccccc21)NCc1ccco1	-	?	-	47	-
Nc1cc(Cl)ccc1N1CCCC1	2.08µM	?	-	-	-
CC(=O)Nc1cccc(C(=O)OCC(=O)NC(=O)Cc2ccccc2)c1	-	-	.	.	.

Screens (PubChem BioAssay)
